According to PubChem BioAssay (NCATS):
Records with an inconclusive call do not appear. A call without a number means that no potency is given here. Active and inactive are the calls of the source. Calls come from the whole dose curve; as a rule, active = well fitted curve in either direction with a large enough effect (not every such curve was filed as active); inconclusive = small, poorly fitted or top-dose-only effect, or another doubt; inactive = flat fitted curve, though single readings scatter.

Target: Mitogen-activated protein kinase 10 (Mus musculus) (UniProt Q61831)
Assay: JNK3 AlphaScreen Assay (AID 530);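 note: kinase came from lysate of stimulated human HepG2 cells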
Details: JNK3 lysate, c-Jun phosphorylation; series mostly up to 57.1 µM
Summary of the method: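 JNK3 came from HepG2 lysates pre-activated with IL-1beta and TNF-alpha and phosphorylated biotinylated GST-cJun (1-79) at 10 uM ATP, pH 7.6, room temperature. Compounds were titrated. AlphaScreen signal used anti-phospho-cJun (Ser73) antibody.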

| SMILES | Potency |
| --- | --- |
| COC(=O)[C@@]1(Cc2ccc(F)cc2)[C@@H]2C(=CC(=O)[C@H]2CC(=O)C(=O)N(C)C)CN1C(=O)c1ccccc1 | inactive |
| C/C(=C\C1CCCCC1)C(NC(=O)c1ccc(C(F)(F)F)cc1)c1ccc(-c2ccccc2)cc1 (stereo not given) | inactive |
| CCc1c2c(nc3ccc(OC)cc13)COC2 | inactive |
| CC1(C)C(=O)C(c2ccccc2)=C2CN3C(=O)N(CCc4ccccc4)C(=O)C3(Cc3ccccc3)C=C21 (stereo not given) | inactive |
| C[C@H](CO)NC(=O)[C@@H]1C[C@H]1[C@@H](NP(=O)(c1ccccc1)c1ccccc1)c1ccccc1 | inactive |
| COC(=O)[C@@]1(Cc2ccc(F)cc2)[C@H]2c3cc(C(=O)N(C)C)n(Cc4c(CO)[nH]cc(C)c4=O)c3C[C@H]2CN1C(=O)c1ccccc1 | inactive |
| C[C@@]1(C(NC(=O)c2cccs2)c2ccc(-c3ccccc3)cc2)C[C@H]1C1CCCCC1 (stereo not given in full) | inactive |
| COC(=O)[C@@]1(Cc2ccc(OC)cc2)[C@H]2c3cc(C(=O)N4CCCC4)n(Cc4ccc(Cl)c(C(F)(F)F)c4)c3C[C@H]2CN1C(=O)c1ccccc1 | inactive |
| CCC/C=C(\CCC)C(NC(=O)c1ccc(C(F)(F)F)cc1)c1ccc(C(F)(F)F)cc1 (stereo not given) | inactive |
| C[C@@H](C(=O)NCc1nc2ccccc2[nH]1)[C@@H]1C[C@@]1(C)[C@@H](NC(=O)OCc1ccccc1)c1ccccc1 | inactive |
| C[C@@]1(C(NC(=O)Cc2ccccc2)c2ccc(-c3ccccc3)cc2)C[C@H]1C1CCCCC1 (stereo not given in full) | inactive |
| C[C@@H](C(=O)O)[C@@H]1C[C@@]1(C)[C@@H](NC(=O)OCc1ccccc1)c1ccccc1 | inactive |
| CC(C)=C1C(=O)C(c2ccccc2)=C2CN3C(=O)N(CCc4ccccc4)C(=O)[C@]3(Cc3ccccc3)[C@H]21 | inactive |
| COC(=O)C1(CC(C)C)C=C2C(=C(C(C)C)C(=O)C2C)CN1 (stereo not given) | inactive |
| COC(=O)[C@H]1C[C@@H]1[C@H](NC(=O)Oc1ccc(F)cc1)c1ccccc1 | inactive |
| CCCC1(C(=O)OC)C=C2C(=C(C)C(=O)C2C)CN1 (stereo not given) | inactive |
| CCc1c2c(nc3cccc(C(C)C)c13)-c1cccc(=O)n1C2 | inactive |
| COC(=O)[C@@H]1C[C@H]1[C@@H](NC(=O)c1cc(C)nn1C)c1ccccc1 | inactive |

| SMILES | Potency |
| --- | --- |
| C[C@@H](C(=O)Nc1ccc2ccccc2c1)[C@@H]1C[C@@]1(C)[C@@H](NC(=O)Oc1ccc(F)cc1)c1ccccc1 | inactive |
| COC(=O)[C@H]1C[C@@H]1[C@H](NC(=O)c1cnccn1)c1ccccc1 | inactive |
| C[C@@H](C(=O)Nc1ccc2ccccc2c1)[C@@H]1C[C@@]1(C)[C@@H](NC(=O)c1ccncc1Cl)c1ccccc1 | inactive |
| CCCC1(C(=O)OC)C=C2C(=C(C(C)C)C(=O)C2C)CN1 (stereo not given) | inactive |
| C#CCCCC(=O)Nc1ccccc1 | inactive |
| COC(=O)[C@@]1(Cc2ccc(F)cc2)[C@H]2c3cc(C(=O)N4CCCC4)n(Cc4ccc(Cl)c(C(F)(F)F)c4)c3C[C@H]2CN1C(=O)c1ccccc1 | inactive |
| CCCCCC1=C2CNC(C)(C(=O)OC)C=C2C(C)C1=O (stereo not given) | inactive |
| COC(=O)[C@@H]1C[C@H]1[C@@H](NC(=O)c1cc(C)on1)c1ccccc1 | inactive |
| COC(=O)[C@@]1(Cc2ccccc2)[C@H]2c3cc(C(=O)N4CCCC4)n(CCc4ccccn4)c3C[C@H]2CN1C(=O)c1ccccc1 | inactive |
| C[C@@H](C(=O)Nc1ccc2ccccc2c1)[C@H]1C[C@]1(C)[C@H](NS(=O)(=O)c1ccc(-c2ccccc2)cc1)c1ccccc1 | inactive |
| COC(=O)C1(Cc2ccccc2)C=C2C(=C(C)C(=O)C2C)CN1 (stereo not given) | inactive |
| C[C@H]1C2=C3C(CC[C@H]4C(OCc5ccc(F)cc5C(F)(F)F)OC[C@](C)([C@@H]34)N(C(=O)OC(C)(C)C)C2)C(CO)C1CO (stereo not given in full) | inactive |
| O=C(NCc1nc2ccccc2[nH]1)[C@H]1C[C@@H]1[C@H](NP(=O)(c1ccccc1)c1ccccc1)c1ccccc1 | inactive |
| CC[C@H]1C2=C3C(CC[C@H]4C(OCc5ccc(F)cc5C(F)(F)F)OC[C@](C)([C@@H]34)N(C(=O)OC(C)(C)C)C2)C(COC)C1COC (stereo not given in full) | inactive |
| CCCC/C=C/C(NC(=O)C(C)(C)C)c1ccccc1 (stereo not given) | inactive |
| COC(=O)[C@@H]1C[C@H]1[C@@H](NC(=O)c1cccnc1)c1ccccc1 | inactive |
| CCCC[C@H]1C[C@@H]1[C@@H]1N(P(=O)(c2ccccc2)c2ccccc2)C[C@@](O)(c2ccccc2)CC12CC2 | inactive |
